# Rows were chosen to be rich in hits. Some 21% of all compounds tested hit in one or more screens of this group.
# TDP1 cell noCPT = qHTS for Inhibitors of human tyrosyl-DNA phosphodiesterase 1 (TDP1): qHTS in cells in absence of CPT. DT40 Tdp1-/- hTDP1 cells, no CPT, ATP luminescence, 48 h. Potency, µM (titrated, usually from 46.2 µM), inactives show at the top dose activity change, negative = growth inhibition, most hits filed as inhibitors. hit rate 15% among 420,000. AID 686978, 2013; note: potency is the fitted concentration of half-maximal effect; nearly all actives have a fitted effect of over 55% in size
#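 Compound effects on proliferation are scored in DT40 Tdp1-/-;hTDP1 cells in the absence of CPT. ATP levels (CellTiter-Glo luminescence) are recorded after a ≥48 hr, 37 °C incubation.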
# TDP1 cell CPT = growth inhibition of DT40 Tdp1-/-;hTDP1 cells with camptothecin (screen for TDP1 inhibitors); chicken DT40 Tdp1-/-;hTDP1 cells + 20 nM CPT, ATP luminescence, 48 h; Potency, µM (doses to about 46.2 µM), for inactives: top-dose activity change, negative = growth inhibition, most hits filed as inhibitors; hit rate 12% among 420,000; AID 686979; note: potency is the fitted concentration of half-maximal effect; nearly all actives have a fitted effect of over 55% in size
#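 Cell growth measured by CellTiter-Glo luminescence after a minimum 48 h, 37 C compound exposure with 20 nM CPT in Tdp1-knockout DT40 cells stably expressing hTDP1, seeded 400/well; qHTS titration format.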
# Gal4-VP16 FLuc = inhibits Gal4-VP16 luciferase reporter, ROR gamma counter-screen; Drosophila S2 Gal4-VP16 UAS-luciferase, luminescence, 20 h; AID 2546; Potency, µM (highest dose often 53.6 µM), without a hit: at the top dose activity, negative = inhibition, actives largely listed as inhibitors; hit rate 3.5% among 310,000;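 note: Gal4-VP16 expression switched on by copper sulfate through the metallothionein promoter; potency is the fitted concentration of half-maximal effect; nearly all actives have a fitted effect of over 50% in size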
# ELG1 DNA repair = blocks ELG1-dependent DNA repair in HEK293T cells. Potency, µM (titrated, usually from 46.1 µM), without a hit: at the top dose activity change, negative = inhibition, hits mostly inhibitors. hit rate 2.3% among 330,000. AID 504467. HEK293T ELG1-luciferase reporter, luminescence, 16 h; DNA damage induced by 5-fluorouridine; note: potency is the fitted concentration of half-maximal effect; nearly all actives have a fitted effect of over 55% in size
#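 DMSO vehicle served as the neutral condition. Each well held 2,000 cells given 5-fluorouridine plus compound; after 16 hr at 37 °C/5% CO2, ONE-Glo was added and luciferase measured 30 min later.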
# RORg inh = blocks mouse ROR gamma transcriptional activity; Potency, µM (series often up to 53.6 µM), inactives show at the top dose activity change, negative = inhibition, usual class: inhibitors; hit rate 5.4% among 310,000; Drosophila S2 Gal4-RORgamma UAS-luciferase reporter, 20 h; P51450; AID 2551; note: potency is the fitted concentration of half-maximal effect; nearly all actives have a fitted effect of over 60% in size
# Target sequence (P51450 whole entry, looked up, the tested form may be a part): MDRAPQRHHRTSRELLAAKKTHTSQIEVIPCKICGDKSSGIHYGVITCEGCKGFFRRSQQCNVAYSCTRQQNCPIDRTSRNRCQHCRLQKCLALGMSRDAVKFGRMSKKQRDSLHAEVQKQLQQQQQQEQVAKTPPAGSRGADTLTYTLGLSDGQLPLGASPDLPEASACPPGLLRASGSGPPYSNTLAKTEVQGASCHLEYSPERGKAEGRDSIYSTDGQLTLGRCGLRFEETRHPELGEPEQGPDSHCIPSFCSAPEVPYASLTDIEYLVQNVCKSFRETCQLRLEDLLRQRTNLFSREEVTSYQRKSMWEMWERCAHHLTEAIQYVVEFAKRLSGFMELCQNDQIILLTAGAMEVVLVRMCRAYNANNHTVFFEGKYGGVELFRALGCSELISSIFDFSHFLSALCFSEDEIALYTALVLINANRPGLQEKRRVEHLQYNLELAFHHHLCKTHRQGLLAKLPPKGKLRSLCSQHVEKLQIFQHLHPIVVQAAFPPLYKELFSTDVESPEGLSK
#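 Read-out: Photinus luciferase luminescence; inhibitors lower reporter signal. Insect Schneider cells with Gal4-ROR gamma fusion under metallothionein promoter, UAS reporter; 700 uM final copper sulfate induction, 20 hr, ambient temperature.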
# IL-1B inflam inh = inflammasome signaling inhibition, IL-1 beta readout. THP-1 LPS/ATP IL-1B secretion, AlphaLISA, 16 h; stronger effect = lower value. activity change, % at 57.5 µM. hit rate 4.7% among 360,000. AID 743279; in the data active = activity change below about -50%; inconclusive = mostly about -30% to -49%
#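 THP-1 cells pretreated 1 hr with compounds (up to 57.5 uM final), then stimulated with LPS (250 ng/mL final) plus ATP (1.25 mM final); secreted IL-1B measured by AlphaLISA after 16 hr, decreased signal indicating inhibition.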
# Numbers without * were called inactive; i = inactive; ? = inconclusive; . = not tested or not shown; [ ] = remark or other dose. Unless noted, calls come from the whole dose curve; as a rule, active = well fitted curve in the direction sought with a large enough effect; inconclusive = small, poorly fitted or top-dose-only effect, or another doubt; inactive = no such curve, though single readings can be large; an effect the other way counts as inactive or inconclusive. % is set by controls: 0 for no effect and ±100 for the full control effect.
SMILES,TDP1 cell noCPT,TDP1 cell CPT,Gal4-VP16 FLuc,ELG1 DNA repair,RORg inh,IL-1B inflam inh
COCCCNc1nc2c(c(=O)n(Cc3cccc(Br)c3)c(=O)n2C)n1C,?,-30%,-2%,?,11%,28
Cc1nc(OCC(C)C)c2sc3nc4c(cc3c2n1)COC(C)(C)C4,21µM*,?,-3%,?,16%,-26
O=C(N/N=C/c1ccc(OC(=O)c2ccccc2)cc1)c1ccc(CN2CCOCC2)cc1,12µM*,?,-3%,14%,39%,8
CCCNC(=O)C1(C)CCN1C(=O)Cc1ccc(C(C)(C)C)cc1 (stereo not drawn),15µM*,?,.,.,.,42
Cc1ccc(/C=C/C2=C[C@]3(C)C[C@]2(C)[C@H](c2ccc(C)cc2)CC3=O)cc1,.,.,6%,.,10%,.
Cc1noc(-c2ccc(-c3noc(-c4ccccc4)n3)cc2)n1,1%,-14%,.,.,.,.
CCC1CN(C(=O)Nc2ccc(Br)cc2F)c2ccccc2S1 (stereo not drawn),?,-19%,.,.,.,.
Cc1coc(=N)n1CC(=O)c1ccc(Cl)cc1,-13%,-7%,-9%,13%,-12%,18
O=S(=O)(N=S(N1CCCCC1)N1CCCCC1)c1ccccc1,?,9.2µM*,6%,-2%,-24%,0
CCN(C(=O)COC(=O)/C(=C/c1ccccc1)n1nnnc1C)C1CCCCC1,23µM*,?,.,?,.,-97*
CN1C(=O)C2CCCCN2c2ccc(C(=O)NCc3ccccc3Br)cc21 (stereo not drawn),-22%,?,.,.,.,.
CC(C)C[C@H]1COc2cc(N3CCC[C@@H]3CO)ccc2S(=O)(=O)N1,-15%,-18%,.,.,.,86
COc1ccc(N2CCN(C(=O)CSc3ncnc4c3cnn4-c3ccccc3C)CC2)cc1,?,?,-6%,-19%,1%,7
Cc1ccc(C(=O)Nc2nc(-c3ccc4c(c3)OCCO4)cs2)o1,?,?,.,.,.,-22
c1ccc2sc(-c3ccc4c(c3)OCO4)nc2c1,?,?,2.2µM*,?,?,5
CCSC1=C(C#N)C(c2ccccc2Cl)C(C(=O)c2cccs2)C(O)(C(F)(F)F)N1 (stereo not drawn),?,?,-15%,?,-25%,3
CCCOc1ccc(CC2C(=O)Nc3ccc(Br)cc32)cc1 (stereo not drawn),18µM*,?,.,.,.,.
Cc1ccccc1NC(=O)Cn1c(=O)n(Cc2ccc3c(c2)OCO3)c(=O)c2oc3ccccc3c21,8.2µM*,4.1µM*,.,.,.,.
COc1ccc2nc(C)cc(Nc3ccc(N4CCOCC4)cc3)c2c1,21µM*,?,0%,-1%,-22%,.
COc1ccc(-c2cnc(C)o2)cc1S(=O)(=O)Nc1ccc(OC(F)(F)F)cc1,-18%,-24%,.,.,.,.
CC(C)(C)n1nnnc1C(c1cccnc1)N(Cc1ccccc1)Cc1ccco1 (stereo not drawn),?,?,-13%,0%,-10%,-20
CCOc1ccc(S(=O)(=O)N2CCN(CC(O)COc3cccc([N+](=O)[O-])c3)CC2)cc1 (stereo not drawn),23µM*,15µM*,5%,15µM*,34%,?
Cc1ccccc1CNC(=O)C1CCCN(c2cnccn2)C1 (stereo not drawn),-18%,4%,-7%,2%,4%,5
CCCCOC(=O)Cn1nnc2sc(-c3ccccc3)cc2c1=O,-20%,-14%,.,.,.,.
CN1CCc2c(n(CC(O)CN3C(=O)c4ccccc4S3(=O)=O)c3ccccc23)C1=O (stereo not drawn),-9%,5%,-2%,15µM*,?,-19
SMILES,TDP1 cell noCPT,TDP1 cell CPT,Gal4-VP16 FLuc,ELG1 DNA repair,RORg inh,IL-1B inflam inh
COc1cc(/C=N/n2c(C)nc3ccccc3c2=O)ccc1O,-3%,-15%,0%,4%,19%,-25
O=C(O)C1CCCCN1C(=O)c1ccc(S(=O)(=O)N2CCCC2)cc1 (stereo not drawn),-18%,-1%,.,-1%,.,5
Cc1cc(/C=C(\C#N)C(=O)NCc2ccco2)c(C)[nH]1,-9%,-9%,-15%,?,-1%,-51*
Cc1ccc(SCCOCCN2CCc3ccccc3C2)cc1,16µM*,?,-5%,-2%,9%,6
CC1(C)Cc2c(ccc3ccccc23)C2=C(C(=O)N3CCCC3)C(=O)C(=O)N21,8.2µM*,8.2µM*,23%,?,-37%,71
OCCOc1ccc(CN2CCCC(N3CCN(c4ccc(F)cc4)CC3)C2)cc1 (stereo not drawn),-4%,-11%,12%,1%,-15%,0
Cc1cc(C)c(NC(=O)CSc2ccc(-c3sc(-c4ccccc4)nc3C)nn2)c(C)c1,15µM*,23µM*,.,.,.,.
CC1=C(C(=O)N2CCOCC2)CC(CC(=O)NCCCN(C)C)C(=O)N1CCCN1CCCC1=O (stereo not drawn),-14%,-5%,.,.,.,47
Cc1cc(C)cc(NC(=O)Cn2c(-c3cncs3)nc3ccccc32)c1,21µM*,?,.,.,.,.
Cc1ccc(Oc2ccc(S(=O)(=O)N3CCOCC3)cc2C(N)=O)cc1C,?,?,-4%,-4%,4%,i
CCN(CC)c1ccc(CNc2ccc3c(c2)ncn3C(C)(C)C)cc1,?,16µM*,-16%,-18%,-14%,-24
COc1ccc(NC(=S)Nc2ccc(Oc3ccccc3)cc2)cc1,?,23µM*,-6%,?,11%,-23
CCOC(=O)/C(=N\Nc1ccccc1Cl)N1CCN(C)CC1,?,?,-3%,-1%,-8%,-58*
COc1ccc(OC)c(CCNc2nccn(-c3ccc(C)c(C)c3)c2=O)c1,21µM*,15µM*,.,.,.,.
Cc1ccccc1C1CCCN(C(=O)c2cc(COc3c(F)cccc3F)on2)C1 (stereo not drawn),21µM*,23µM*,-11%,0%,?,6
COc1cc(/C=N/Nc2ccc(C(=O)O)cc2)cc(OC)c1OC,-20%,-2%,?,?,?,0
CCc1noc(C)c1C(=O)Nc1nc(-c2ccc(NC(C)=O)cc2)cs1,21µM*,16µM*,.,?,.,4
COc1ccc(-c2noc(-c3ccccc3C(=O)Nc3cccc(OC)c3)n2)cc1,16µM*,?,-10%,?,31%,-9

# High-throughput results: PubChem BioAssay, National Center for Advancing Translational Sciences (NCATS)
